From PubChem BioAssay (NCATS)
Results filed as inconclusive are left out. Active and inactive are the calls of the source. The call rests on the fitted dose curve; in most records, active means well fitted inhibition curve with a large enough effect; inconclusive means small, poorly fitted or top-dose-only effect; inactive means no such curve, though single readings can be large or run the other way.

Experiment: BET inhibitor-based combinations targeting novel dependencies in MECOM-rearranged (r) AML: SET-2 cell line (AID 2202231); further: nearly all actives have a fitted effect of over 35% in size;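 on viability: plate controls were DMSO treated cells for no effect and wells without cells for full effect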
Conditions: SET-2 AML cells viability, CellTiter-Glo luminescence, 48 h; viability: stronger effect = lower value, series mostly up to about 46 µM
How it was run: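 Luminescent ATP readout (CellTiter-Glo) after 48 hr drug exposure gives viability. Curves span 11 concentrations and are normalized to DMSO and empty wells. Activity is reported as area under the curve and its Z-transform within each cell line.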
Potency means the concentration at half of the fitted maximal effect.

SMILES	viability	Potency
C=CCN1C[C@H](C(=O)N(CCCN(C)C)C(=O)NCC)CC2c3cccc4[nH]cc(c34)C[C@H]21 (some centres undefined)	115% (inactive)	
COC1CC(C(=O)c2ccc3c(N)ncc(-c4ccc(-c5cnn(C)c5)cc4)c3n2)C1 (centres undefined)	92.9% (inactive)	
CCC(C)CNCC(=O)N1CCc2sccc2C1c1cccc(C)n1 (centres undefined)	95.4% (inactive)	
COc1ccc2c(c1OC)C(=O)OC2[C@H]1c2c(cc3c(c2OC)OCO3)CCN1C (some centres undefined)		16.6 µM (active)
C[C@H]1CNCCCN1S(=O)(=O)c1cccc2cncc(F)c12	113% (inactive)	
CCCC[C@@H](C=O)NC(=O)[C@H](CC(C)C)NC(=O)OCc1ccccc1		18.6 µM (active)
Cc1ccc(NC(=O)NCc2ccc3c(c2)CN(C2CCC(=O)NC2=O)C3=O)cc1Cl (centres undefined)		0.0295 µM (active)
CCOC(=O)C1=C(C)NC(=S)NC1c1cccc(O)c1 (centres undefined)	98.4% (inactive)	
CC(=O)NCCCS(=O)(=O)O	115% (inactive)	
CC(=O)Nc1cc(Oc2ccc3c(nc(Nc4ccc(F)cc4F)n3C)c2C)ccn1		0.209 µM (active)
C[C@@H]1CC(=O)Nc2cccc(-c3ccc4c(c3)c(-c3cnn(C)c3)nn4C)c2N1		6.61 µM (active)
COc1cc2c(cc1OC)CN(CCc1ccc(-n3nnc(-c4cc(OC)c(OC)cc4NC(=O)c4cc(=O)c5ccccc5o4)n3)cc1)CC2	116% (inactive)	
O=C(O)CNC(=O)c1ncc(-c2cccc(Cl)c2)cc1O	110% (inactive)	
CCC(=O)O[C@]1(C(=O)CO)CC[C@H]2[C@@H]3CCC4=CC(=O)CC[C@]4(C)[C@H]3CC[C@@]21C	101% (inactive)	
